Hits are enriched below; roughly 3.3% of the tested compounds scored in any of these assays.
DRD3 agonist = qHTS of D3 Dopamine Receptor Agonist: qHTS | D3R DiscoveRx beta-arrestin cells, luminescence, 90 min | max activation, % | 410,000 compounds, 0.58% hits; in the data active = max activation above about 30%; note: 0% is about no effect
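Agonist-mode cell screen: cells plated at 1500/well and incubated overnight at 37 °C, then exposed to library compounds for 90 min at 37 °C. Detection reagent was added for 30–60 min at room temperature, and luminescence was read.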
PI4K2A block = qHTS for small molecular inhibitors of PI4K2A | purified PI4K2A, ADP-Glo luminescence, 1 h; stronger effect = lower value | activity change, negative = inhibition, % at 76.9 µM | 420,000 compounds, 0.13% hits | AID 1346378, 2018; in the data active = activity change below about -50%; inconclusive = mostly about -30% to -49%;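 note: -100% = wells without enzyme as full effect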
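PI4K2A activity was measured by ADP-Glo luminescence: enzyme (4 ug/mL stock) and phosphatidylinositol (1.2 mM stock) in Tris pH 7.5/MgCl2/EGTA/Triton X-100 buffer were reacted with ATP (300 microM stock) for one hour at ambient temperature.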
PI5P4K alpha inh = qHTS for Inhibitors of phosphatidylinositol 5-phosphate 4-kinase (PI5P4K). Phosphatidylinositol 5-phosphate 4-kinase type-2 alpha (Homo sapiens), P48426. max response, %. 330,000 compounds, 1.2% hits. PI5P4Kalpha enzyme, ADP-Glo luminescence, 60 min; stronger effect = lower value. AID 652105, 2013; active = max response of -50% or lower; inconclusive = between -30% and -50%; inactive = -30% or higher; note: value at the top dose of about 77 µM; % is set by controls: 0 for no effect and ±100 for the full control effect
Target sequence (P48426 whole entry, looked up): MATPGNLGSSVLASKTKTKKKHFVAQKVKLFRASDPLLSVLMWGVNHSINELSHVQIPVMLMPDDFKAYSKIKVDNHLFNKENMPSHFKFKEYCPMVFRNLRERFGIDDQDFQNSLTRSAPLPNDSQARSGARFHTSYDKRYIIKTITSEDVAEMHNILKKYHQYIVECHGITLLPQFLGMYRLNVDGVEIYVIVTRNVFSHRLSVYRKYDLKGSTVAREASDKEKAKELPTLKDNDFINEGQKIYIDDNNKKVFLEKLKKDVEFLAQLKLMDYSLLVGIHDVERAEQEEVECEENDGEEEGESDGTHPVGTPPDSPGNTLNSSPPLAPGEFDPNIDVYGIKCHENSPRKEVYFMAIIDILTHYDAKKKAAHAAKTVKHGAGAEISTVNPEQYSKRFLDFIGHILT
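ADP-Glo luminescence end-point read after a 60 min room-temperature kinase reaction of PI5P4Kalpha plus substrate, initiated with ATP at 5 microM final. Buffer: 0.038 M HEPES pH 7.4, EGTA, 0.1% CHAPS, 5% DMSO.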
D3 antag = qHTS of D3 Dopamine Receptor Antagonist: qHTS | D(3) dopamine receptor (Homo sapiens), P35462 | max response, negative = inhibition, % | D3R cells, DiscoveRx beta-arrestin luminescence, antagonist mode; stronger effect = lower value | 360,000 compounds, 2.5% hits; in the data active = max response below about -50%; inconclusive = no clear call, values can overlap the other calls; note: % is set by controls: 0 for no effect and ±100 for the full control effect
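Cells plated overnight at 1500 cells/well, then exposed to library compounds with dopamine controls for 90 minutes at 37 degrees C. DiscoveRx reagent added for 30–60 minutes at room temperature; luminescence read, quantitative HTS format.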
LDHA block = qHTS assay for inhibitors of human lactate dehydrogenase | purified LDHA, NADH/diaphorase-resazurin fluorescence; stronger effect = lower value | activity change, % (values are at about 110 or 230 µM) | 480,000 compounds, 0.15% hits | AID 1347041, 2019; in the data active = activity change below about -30%; inconclusive = mostly about -25% to -30%;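 note: plate controls were DMSO wells for no effect and wells without enzyme for full effect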
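Human LDH5 at 2 nM final in Tris HCl pH 7.4 with 0.06 mM NADH and 0.2 mM pyruvate, reacted 5 minutes at room temperature. Remaining NADH coupled via diaphorase/resazurin; resorufin fluorescence read at 0 and 20 minutes, normalized to enzyme-free and DMSO wells.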
Active calls of the source: *; ? = inconclusive; . = no result shown; ! = a repeat was not active.

SMILES	DRD3 agonist	PI4K2A block	PI5P4K alpha inh	D3 antag	LDHA block
CC1=C(C(=O)N(C(C)C)C(C)C)CC(CC(=O)NC2CCCCC2)C(=O)N1Cc1ccccc1 (configuration not stated)	-16	8	3	-23	-34*
O=C(CSc1nnc(-c2ccco2)o1)c1ccc[nH]1	-4	?	-86*	-2	1
CCNc1nc(-c2sc(NC(=O)C(C)(C)C)nc2C)c(-n2cc(-c3ccccc3)nn2)s1	31*	2	-3	180	3
CCN1CCN(Cc2cc(=O)oc3cc(C)cc(O)c23)CC1	.	.	.	.	2
COc1cccc(NC(=O)C(C)n2cnc3c2c(=O)n(C)c(=O)n3C)c1 (configuration not stated)	.	.	.	.	0
Cn1cnc2c1c(=O)n(Cc1cccc(Cl)c1)c(=O)n2C	10	-8	-4	?	-32*!
COc1cc(C(=O)Nc2ccc(S(=O)(=O)N3CCOCC3)cc2)c([N+](=O)[O-])cc1OC	40*	3	-5	-11	8
COc1ccc(OC)c(C(=O)CSc2nnnn2C)c1	8	-1	.	19	-7
CCOc1cc(C#N)cc(Br)c1OCc1nnc(-c2ccccc2Br)o1	.	.	.	.	7
Cc1cccc(NC(=O)Cn2cnnc2C#N)c1C	.	.	.	.	-1
CC(=O)Oc1ccc(-c2cnc3ccccc3n2)cc1	.	.	.	.	1
COc1cccc(C2NC(c3cccc(OC)c3O)C(C)C(=O)C2C)c1O (configuration not stated)	30*	-1	.	13	9
CN1NC2(CCCCC2)NC1=S	.	.	.	.	10
CCC(C)Sc1cccc(-c2nc3cc(C)ccn3c2NCc2ccccc2)c1 (configuration not stated)	77*	-4	3	39	6
CC1CN(CCCOc2ccc([N+](=O)[O-])cc2)CC(C)O1 (configuration not stated)	-7	5	-7	-15	-21
N#CCSc1nnc(-c2cccnc2)n1-c1ccccc1F	.	.	.	.	1
O=C(Nc1ccccc1)N1CCCC2CCCCC21 (configuration not stated)	2	1	-4	12	-9
Cc1ccc(/C=N/Nc2ncc(Cl)cc2Cl)s1	31*	-8	.	28	4
CNCCC=C1c2ccccc2C=Cc2ccccc21	-81	2	-1	-77*	-4
Cc1ccc(C)c(Oc2coc3cc(OC(=O)C(C)(C)C)ccc3c2=O)c1	.	.	.	.	-5
COc1ccc(N2C(=O)c3ccccc3C2=O)cc1	-1	0	2	-8	-4
COc1ccc2ccccc2c1/C=C(/C#N)C(N)=O	.	.	.	.	0
CCOc1ccc2nc(S(N)(=O)=O)sc2c1	7	-4	1	43	-80*
C[C@H](CO)N1C[C@H](C)[C@H](CN(C)Cc2cccc(O)c2)OCc2ccccc2-c2c(n(C)c3ccccc23)C1=O	45*	-3	9	24	1
CCC(=O)Nc1nc(C)c(-c2csc(Nc3cccc(C(=O)O)c3)n2)s1	0	-6	-23	12	1
SMILES	DRD3 agonist	PI4K2A block	PI5P4K alpha inh	D3 antag	LDHA block
COc1cc(N2C(=O)C=CC2=O)c(OC)cc1Cl	-30	8	-25	-89*	-2
CCCCNc1cc(NC(C)=O)cc2cc(OC)c(OC)cc12	53*	-1	.	-75*	30
Cn1c(=O)c2[nH]c(=S)n(Cc3ccccc3)c2n(C)c1=O	-6	-2	-3	-25	-13
Cc1ccc(S(=O)(=O)Nc2cc(C(=O)NCCN(C)C)ccc2N2CCCCC2)cc1	-20	-2	3	-64*	-6
O=C(CSc1ncnc2nc[nH]c12)NCCc1ccc(Cl)cc1Cl	.	.	.	.	-9
O=C(CCN1C(=O)/C(=C/c2cccs2)SC1=S)Nc1ccc(C(=O)O)c(O)c1	4	-5	-58*	-2	-18
O=C(CCC(=O)N1CCN(c2ccc(F)cc2)CC1)c1ccccc1	0	0	-1	-10	-2
COc1ccc(-c2nc(CSCC(=O)NC3CCCCC3)co2)cc1	.	.	.	.	6
CSc1nc(SCC(N)=O)c2c3c(sc2n1)CN(C)CC3	-12	-13	-12	-54*	3
COCCN(CCOC)C(=O)c1cc2ccccc2c(OC)n1	.	.	.	.	10
COc1ccccc1-c1nnc(NC(C)=O)s1	-5	-2	2	-88*	-9
O=C(NC1CCN(Cc2ccc(Cl)cc2)CC1)c1cn(-c2ccccc2)nc1-c1cccnc1	-22	-3	6	-62*	-2
Cc1cc2oc(=O)cc(CN3CCc4ccccc43)c2cc1C	.	.	.	.	13
COc1ccc(Cl)cc1NC(=O)C(C)N(C)CC(=O)Nc1ccccc1SC (configuration not stated)	.	.	.	.	11
CCCNC(=O)[C@@H](NC(=O)[C@@H]1Cc2ccccc2CN1C(=O)OC(C)(C)C)C(C)C	.	.	.	.	0
O=C(O)c1cccc(S(=O)(=O)Nc2ccc(Cl)c3cccnc23)c1	.	.	.	.	40
CCOC(=O)C1Nc2ccc(C(F)(F)F)cc2C2c3ccccc3CC12 (configuration not stated)	0	-1	10	-24	0
Cc1ccc(NC(=O)c2nc[nH]c2C(=O)NCCCCNC(=O)c2[nH]cnc2C(=O)Nc2ccc(C)cc2)cc1	42*	0	5	146	-1
CCCCn1c(N)c(N(CCOC)C(=O)Cn2c(=O)oc3ccccc32)c(=O)[nH]c1=O	95*	0	0	-5	-9
N#Cc1cc2c(nc1SCc1ccc(Cl)cc1)CCCC2	1	1	.	-64*	2
COc1ccc(Cl)cc1N1C(=O)C2CCCN2C1c1sccc1C (configuration not stated)	-2	4	-8	-63*	-8
COc1ccc(CCn2c(C)cc(C(=O)CSc3nc(N)cc(=O)[nH]3)c2C)cc1	35*	-2	.	58	-2
CC1COCCN1C(=O)Cc1n[nH]c(=O)c2ccccc12 (configuration not stated)	.	.	.	.	10
COc1cccc(NC(=O)c2csc3c2CCCCC3)c1	44*	-5	.	.	0
COC(=O)c1ccc(/C=c2\s/c(=C\C(=O)c3ccccc3C)n(C)c2=O)cc1	.	.	.	.	1
